Source: the supplement of paper PMC7411640
Structures can show the parent of a compound that is named as a salt.

What follows are compounds tested on MDA-MB-468 (assay: phospho-S6 immunofluorescence (DAPI-normalised), per-plate z-score; higher = higher phospho-S6 signal (less pathway suppression)). Details: co-treatment: lapatinib 1 uM; 24 h.
Protocol: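 GPCR-targeted compound library (MedChemExpress HY-L006) tested on MDA-MB-468 PTEN-null TNBC cells in 384-well plates at 0.1, 1 or 10 uM, combined with vehicle, GDC0941 450 nM or lapatinib 1 uM, for 24 h. Phospho-S6 (S240/244) immunofluorescence normalised to DAPI and expressed as a per-plate z-score; values are the mean of biological triplicates.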

First: CN(C)C(=O)CCSC(SCCC(=O)O)c1cccc(/C=C/c2ccc3ccc(Cl)cc3n2)c1 (centres undefined) [MK-571 (sodium salt)] (compound 10 µM)
Second: Cc1c(Cc2ccc3ccccc3n2)c2cc(F)ccc2n1CC(=O)O (compound 10 µM)
The “phospho-S6 immunofluorescence (z-score)” value of the first is higher: 0.9 for the first, 0.39 for the second.

First: COc1ccc(CCN2CCN(CCCc3ccccc3)CC2)cc1OC [SA4503 (dihydrochloride)] (compound 10 µM)
Second: O=C(O)CCc1ccc(NCc2cccc(Oc3ccccc3)c2)cc1 (compound 10 µM)
The “phospho-S6 immunofluorescence (z-score)” value of the first is lower: -0.13 for the first, 0.32 for the second.

Compared with `COc1ccc2c(c1OC)C(=O)O[C@@H]2[C@H]1c2c(cc3c(c2OC)OCO3)CCN1C` [Noscapine] (compound 10 µM), `CCNC1(C(N)=O)CCN(c2ncnc3c2nc(-c2ccccc2Cl)n3-c2ccc(Cl)cc2)CC1` [Otenabant] (compound 10 µM) is lower in “phospho-S6 immunofluorescence (z-score)” value: 0.12 for the first, -2.03 for the second.

Going from `C[C@H](Nc1cc(NS(=O)(=O)N2CCC2)nc(SCc2cccc(F)c2F)n1)[C@@H](O)CO` (compound 10 µM) to `CC(C)C[C@H](NC(=O)CNC(=O)[C@H](Cc1ccc(O)cc1)NC(=O)[C@H](CO)NC(=O)[C@H](Cc1c[nH]c2ccccc12)NC(=O)[C@H](Cc1cnc[nH]1)NC(=O)[C@@H]1CCC(=O)N1)C(=O)N[C@@H](CCCNC(=N)N)C(=O)N1CCC[C@H]1C(=O)NCC(N)=O` [Gonadorelin (acetate)] (compound 10 µM), the “phospho-S6 immunofluorescence (z-score)” value rises from -0.3 to 0.57.

For `CCCN[C@@H]1CCc2nc(N)sc2C1` [Dexpramipexole (dihydrochloride)] (compound 10 µM), the “phospho-S6 immunofluorescence (z-score)” value was 0.15.
